SMILES strings stand for the structures. “And” between values parts separate entries of the source, which are not always exact repeats. Identical values can stand only once. Results filed as inconclusive are left out. Some structures have more than one record in an assay (separate samples or runs), and their calls can disagree. The source made the active and inactive calls. Unless noted, calls come from the whole dose curve; as a rule, active = well fitted curve in the direction sought with a large enough effect in the repeat runs; inconclusive = weak or mixed curves; inactive = no such curve, though single readings can be large; an effect the other way counts as inactive or inconclusive.

The source of these data is PubChem BioAssay (Tox21).

Assay [1] is described as follows: qHTS assay for small molecule agonists of the p53 signaling pathway (AID 651631; calls by dose curve; note: nearly all actives have a fitted effect of over 15% in size; note: potency is the fitted concentration of half-maximal effect). Summed up:
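We treat p53RE-bla HCT-116 cells with compounds for 16 h at 37 °C, add LiveBLAzer B/G FRET substrate for 2 h at room temperature, and measure fluorescence intensity.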
A general note: In qHTS, concentration-response curves come from the screen itself.

A short description of assay [2]: qHTS assay for small molecules that induce genotoxicity in human embryonic kidney cells expressing luciferase-tagged ATAD5 (AID 651632). Note: nearly all actives have a fitted effect of over 15% in size. In outline: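 DMSO vehicle served as the control. HEK293T reporter cells, 16 hr at 37C, then 30 min Amplite at room temperature; ATAD5 induction is measured as luciferase activity.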
The nature of assay [3]: qHTS assay for small molecule agonists of the p53 signaling pathway - cell viability (AID 651633; calls by dose curve; note: nearly all actives have a fitted effect of over 30% in size; note: potency is the fitted concentration of half-maximal effect). In outline:
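p53RE-bla cells were treated with compound for 16 hours at 37 C. Cytotoxicity was then measured as CellTiter-Glo luminescence after 30 min at room temperature.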

The nature of assay [4]: qHTS assay for small molecule disruptors of the mitochondrial membrane potential - cell viability (AID 720634; calls by dose curve;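 note: human HepG2 liver cancer cells; series mostly up to about 83 µM; nearly all actives have a fitted effect of over 20% in size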). In outline:
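Viability of HepG2 cells is scored from ATP content by luminescence; cells are exposed to compound for 1 hr at 37 C and 5% CO2, then dosed with m-MPI dye before the CellTiter-Glo reagent.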

The nature of assay [5]: qHTS assay to test for compound auto fluorescence at 590 nm (red) in HepG2 cells (AID 720674). Summed up: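 Fluorescence at 590 nm emission following 540 nm excitation was recorded from HepG2 wells one hour after compound transfer, with DMSO-only wells as vehicle and Rose Bengal sodium equivalency as the scale.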
Assay [6] is described as follows: qHTS assay to test for compound auto fluorescence at 535 nm (green) in HepG2 cells (AID 720675).
Assay [7] is described as follows: qHTS assay to test for compound auto fluorescence at 460 nm (blue) in HEK293 cells (AID 720678). Note: potency is the fitted concentration of half-maximal effect. In outline:
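HEK293 cells (2,000/well, medium with 10% dialyzed FBS) attached 4-5 hr, then exposed to compound overnight at 37C, 5% CO2. Blue fluorescence read at 405/460 nm, with triamterene as reference fluorophore.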

Assay [8] is described as follows: qHTS assay to test for compound auto fluorescence at 590 nm (red) in HEK293 cells (AID 720679). In outline: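 HEK293 cells (2,000/well, 10% dialyzed FBS) attached 4-5 hr, then dosed with compound or DMSO and incubated overnight at 37C, 5% CO2. Red fluorescence read at 540/590 nm, Rose Bengal sodium as reference fluorophore.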
Assay [9] in a line: qHTS assay to test for compound auto fluorescence at 535 nm (green) in HEK293 cells (AID 720680).
A short description of assay [10]: qHTS assay to test for compound auto fluorescence at 460 nm (blue) in HEK293 cell free culture (AID 720681). Note: potency is the fitted concentration of half-maximal effect. Summed up: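 Compounds were added to cell-free DMEM with 10% FBS and fluorescence read directly. The blue channel used 405 nm excitation and 460 nm emission, with triamterene as the reference fluorophore.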
Assay [11] in a line: qHTS assay to test for compound auto fluorescence at 535 nm (green) in HEK293 cell free culture (AID 720682). In outline: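 Green-channel intensity (Ex/Em 485/535 nm) was recorded from compound-treated wells containing only DMEM with 10% FBS. Fluorescein provided the equivalency standard.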
Assay [12] can be described thus: qHTS assay to test for compound auto fluorescence at 590 nm (red) in HEK293 cell free culture (AID 720683). Summed up: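 Cell-free wells of DMEM with 10% FBS received compound, and intrinsic fluorescence was read at excitation/emission 540/590 nm. Values expressed as equivalence to Rose Bengal sodium.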
A short description of assay [13]: qHTS assay to test for compound auto fluorescence at 460 nm (blue) in HepG2 cell free culture (AID 720685). Note: potency is the fitted concentration of half-maximal effect. Summed up:
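Cell-free plates of MEM plus 10% FBS received 23 nL compound or DMSO vehicle; blue-channel (405/460 nm) intensity scored against triamterene as reference fluorophore.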

Assay [14] in a line: qHTS assay to test for compound auto fluorescence at 535 nm (green) in HepG2 cell free culture (AID 720686).
Assay [15] can be described thus: qHTS assay for small molecules that induce genotoxicity in human embryonic kidney cells expressing luciferase-tagged ATAD5 - cell viability (AID 651634; calls by dose curve; note: nearly all actives have a fitted effect of over 25% in size; note: potency is the fitted concentration of half-maximal effect). Summed up:
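Here HEK293T cells with the ATAD5 luciferase reporter are incubated with test compounds for 15.5 hr, and cytotoxicity is then gauged by measuring protease activity in live cells using fluorescence.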

The nature of assay [16]: qHTS assay to test for compound auto fluorescence at 590 nm (red) in HepG2 cell free culture (AID 720684). Summed up: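 Auto fluorescence equivalency versus Rose Bengal sodium, red channel Ex/Em 540/590 nm; compounds in cell-free MEM/10% FBS; DMSO vehicle control.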
A short description of assay [17]: qHTS assay to test for compound auto fluorescence at 460 nm (blue) in HepG2 cells (AID 720687). Note: potency is the fitted concentration of half-maximal effect. Summed up: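 HepG2 cells in MEM with 10% FBS, attached overnight at 37 C, were exposed to compound or DMSO for 1 hr at 37 C, 5% CO2. Blue fluorescence was read at 405/460 nm, with triamterene as reference fluorophore.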
A short description of assay [18]: qHTS assay for small molecule disruptors of the mitochondrial membrane potential (AID 720635). Note: potency is the fitted concentration of half-maximal effect. Summed up: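 HepG2 cells exposed to compound 1 hr at 37C, then Mito-MPS dye 30 min. Ratio read of aggregate (540/590 nm) versus monomer (490/535 nm) fluorescence.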
The target in assay [19] is Glucocorticoid receptor (Homo sapiens) (UniProt P04150). Nature of the assay: qHTS assay to identify small molecule agonists of the glucocorticoid receptor (GR) signaling pathway (AID 720691; active = well fitted activation curve with a large enough effect in the signal ratio in the repeat runs, not every such curve was filed as active; the % refers to the signal ratio). In outline:
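Compounds in DMSO, alongside positive controls, were added to GR-bla HeLa reporter cells and incubated 18 h at 37 C; GRE-driven beta-lactamase was detected by fluorescence after 2 h with FRET substrate at room temperature.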

Assay [20] shares this target. Nature of the assay: qHTS assay to identify small molecule antagonists of the glucocorticoid receptor (GR) signaling pathway (AID 720692; active = well fitted inhibition curve with a large enough effect in the signal ratio in the repeat runs, not every such curve was filed as active; the % refers to the signal ratio; note: potency is the fitted concentration of half-maximal effect). In outline: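 In a 1536-well cell format, compounds were added 4 h after seeding GR-bla HeLa cells, together with dexamethasone at 5 nM final; reporter activity was measured by FRET-substrate fluorescence following 18 h at 37 C.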
Tags give direction and shape of the fitted curve or compound fluorescence and quenching.

Chain of Glucocorticoid receptor (Homo sapiens) (P04150 whole entry, looked up): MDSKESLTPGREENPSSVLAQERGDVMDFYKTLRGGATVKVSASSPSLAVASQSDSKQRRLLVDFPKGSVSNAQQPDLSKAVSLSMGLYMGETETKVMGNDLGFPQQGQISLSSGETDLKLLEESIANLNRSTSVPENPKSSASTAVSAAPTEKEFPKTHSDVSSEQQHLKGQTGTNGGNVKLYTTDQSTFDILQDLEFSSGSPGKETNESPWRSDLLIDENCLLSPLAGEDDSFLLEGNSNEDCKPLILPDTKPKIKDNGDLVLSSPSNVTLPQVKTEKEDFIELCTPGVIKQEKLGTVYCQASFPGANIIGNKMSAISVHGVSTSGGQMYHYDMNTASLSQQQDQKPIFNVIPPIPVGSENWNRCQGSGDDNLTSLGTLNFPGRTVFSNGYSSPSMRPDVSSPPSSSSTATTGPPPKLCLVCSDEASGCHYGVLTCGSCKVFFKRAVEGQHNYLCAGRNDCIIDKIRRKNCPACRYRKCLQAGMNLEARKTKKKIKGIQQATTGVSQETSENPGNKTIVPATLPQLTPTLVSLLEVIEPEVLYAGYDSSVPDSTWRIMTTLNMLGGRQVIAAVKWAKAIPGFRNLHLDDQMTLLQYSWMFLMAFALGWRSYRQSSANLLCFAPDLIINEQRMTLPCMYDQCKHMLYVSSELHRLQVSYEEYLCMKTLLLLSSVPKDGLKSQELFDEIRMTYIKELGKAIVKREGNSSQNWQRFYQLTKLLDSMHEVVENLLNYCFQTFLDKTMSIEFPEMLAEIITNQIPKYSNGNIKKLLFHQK

As to `Cc1scc2c1N(C(=O)CN1CCN(C)CC1)c1ccccc1NC2=O`, the Potency entry in assay [1], in assay [2], in [3], in assay [4], in assay [6] and in assay [7] was “inactive” throughout. For the same compound, the Potency entry in assay [9], in assay [10], in assay [11], in assay [13] and in assay [14] was “inactive” throughout. Also, the result in assay [5], in [8] and in assay [12] was inactive.
Consider `CCN(CC)c1ccc2c(C)cc(=O)oc2c1`, for which the Potency in assay [1] was 30.9 µM (active) and 27.3 µM (active); in assay [7], 39.8 µM [fluorescent] (active); in assay [10] it was 39.8 µM (active); in [13] it was 35.5 µM [fluorescent] (active) and 39.8 µM [fluorescent] (active); in assay [17], 39.8 µM [fluorescent] (active). Moreover, the Potency result in assay [3], in [15], in [6], in assay [9], in [11] and in assay [14] was “inactive” in each case. In addition, the compound was classed as inactive in assay [5], in [8], in assay [12] and in [16].
In the case of `NC(N)=NC(=O)Cc1c(Cl)cccc1Cl`, the Potency result in assay [1], in assay [3], in assay [15], in assay [4], in [18] and in assay [6] was “inactive” each time. Also, the Potency entry in assay [9], in [10], in assay [11], in [13], in [14] and in assay [17] was “inactive” in each case. The Potency result in [19] is “inactive”. The outcome in [5], in assay [8] and in assay [12] was inactive.
Turning to `COC(=O)c1cccc(C(=O)OC)c1`, the Potency result in assay [1], in assay [2], in assay [3], in assay [4], in assay [18] and in assay [6] was “inactive” each time. For the same compound, the Potency entry in [9], in assay [10], in assay [11], in assay [13], in assay [14] and in [17] was “inactive” in each case. The call in [5], in [12] and in assay [16] was inactive.
Take `OCCOCCN1CCN(C(c2ccccc2)c2ccc(Cl)cc2)CC1` (stereo not drawn): the Potency result in [1], in assay [2], in assay [4], in assay [6], in [7] and in [9] was “inactive” each time. Also, the Potency entry in [10], in [11] and in assay [14] was “inactive” each time. In addition, the Potency result in assay [3] is “inactive and 60.3 µM (active)”. The outcome in assay [5], in [8] and in [12] was inactive.
With `CC[C@H]1CN2CCc3cc(OC)c(OC)cc3[C@@H]2C[C@@H]1C[C@H]1NCCc2cc(OC)c(OC)cc21`, the Potency in [1] was 38.7 nM (active); in assay [15] it was 168 nM (active) and 194 nM (active); in assay [20], 1.51 µM (active). Also, the Potency entry in assay [2], in assay [3], in [4], in assay [6], in assay [7] and in assay [9] was “inactive” in each case. The Potency entry in assay [10], in [11], in assay [14], in [17] and in assay [19] was “inactive” throughout. Further, the compound was classed as inactive in assay [5], in assay [8] and in assay [12].
Regarding `C=C(C)C(=O)O`, the Potency entry in assay [1], in assay [3], in assay [15], in [4], in assay [6] and in assay [7] was “inactive” in each case. The Potency entry in assay [9], in assay [10], in assay [11], in assay [14], in assay [17] and in assay [19] was “inactive” each time. In addition, the compound was called inactive in [5], in [8] and in assay [12].
On to `CCn1cc(C(=O)O)c(=O)c2cc(F)c(N3CCNC(C)C3)c(F)c21` (stereo not drawn), for which the Potency result in [1], in assay [3], in [15], in [4], in assay [18] and in assay [6] was “inactive” in each case. In addition, the Potency result in assay [7], in assay [9], in assay [10], in [11], in assay [14] and in assay [17] was “inactive” in each case. Further, the Potency entry in assay [19] and in [20] was “inactive” each time. Also, the compound was called inactive in assay [5], in assay [12] and in assay [16].
For `NCCO`, the Potency result in assay [1], in assay [2], in assay [3], in assay [4], in assay [6] and in assay [7] was “inactive” throughout. For the same compound, the Potency entry in assay [9], in assay [10], in assay [11], in assay [13], in [14] and in [17] was “inactive” in each case. The Potency entry in assay [19] was “inactive”. The outcome in assay [5], in assay [8], in assay [12] and in [16] was inactive.
For `COc1cc(C(=S)N2CCOCC2)ccc1O`, the Potency result in assay [1], in assay [2], in [3], in [15], in assay [4] and in assay [6] was “inactive” in each case. The Potency entry in assay [9], in [10], in assay [11], in assay [13], in [14] and in [19] was “inactive” throughout. For the same compound, the Potency entry in assay [20] is “inactive”. The compound was called inactive in [5], in assay [12] and in assay [16].
Consider `O=c1n(CC2CO2)c(=O)n(CC2CO2)c(=O)n1CC1CO1` (stereo not drawn), for which, in [1], the Potency is 13.3 µM (active) and 8.58 µM (active) and 8.63 µM (active). Also, the Potency result in assay [3], in [15], in assay [4], in assay [18], in [6] and in [7] was “inactive” each time. For the same compound, the Potency entry in assay [9], in assay [10], in [11], in [13], in assay [14] and in assay [17] was “inactive” throughout. Moreover, the compound was called inactive in assay [5], in assay [8], in assay [12] and in assay [16].
With `CCc1ccc(C(c2ccc(CC)cc2)C(Cl)Cl)cc1`, the Potency entry in [1], in assay [2], in assay [3], in assay [4], in [6] and in assay [7] was “inactive” throughout. Further, the Potency result in assay [9], in [10], in assay [11], in assay [13], in assay [14] and in assay [17] was “inactive” in each case. Besides, the Potency result in assay [19] was “inactive”. Further, the Potency in assay [18] is 49.3 µM (active) and 27.3 µM (active). For the same compound, the result in [5], in assay [8], in [12] and in assay [16] was inactive.
Regarding `O`, the Potency result in assay [1], in [3], in [15], in assay [4], in [6] and in [7] was “inactive” in each case. Besides, the Potency result in assay [9], in assay [10], in [11], in assay [13], in assay [14] and in assay [17] was “inactive” throughout. The Potency in assay [18] is 31 µM (active). Further, the call in [5], in assay [8], in assay [12] and in assay [16] was inactive.
`O=Cc1ccc(Cl)cc1`: the Potency entry in assay [1], in assay [2], in assay [3], in [4], in [6] and in assay [7] was “inactive” each time. Also, the Potency entry in assay [9], in [10], in assay [11], in [13], in [14] and in assay [17] was “inactive” each time. Moreover, the call in [5], in [8], in [12] and in assay [16] was inactive.
